Screens as filed in PubChem.
A selection: hits, their analogues and other compounds. The true share with any hit is near 2.4%.
WRN helicase inh-1 = qHTS for Inhibitors of WRN Helicase | Potency, µM (titrated, usually from 114 µM), for inactives: at the highest dose activity change, negative = inhibition, most hits filed as inhibitors | Bifunctional 3'-5' exonuclease/ATP-dependent helicase WRN (Homo sapiens), Q14191 | WRN helicase unwinding, fluorescent forked duplex, kinetic | 360,000 tested, 0.46% active; note: % is set by controls: 0 for no effect and ±100 for the full control effect; nearly all actives have a fitted effect of over 55% in size
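Fluorescence dequenching readout, ex 525 nm/em 598 nm, kinetic mode: forked duplex DNA (100 nM final) with adjacent fluorophore and quencher unwound by WRN (20 nM final) with 2 mM ATP. Compound preincubation 15 min, room temperature.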
FEN1 inh = qHTS Assay for the Inhibitors of Human Flap endonuclease 1 (FEN1); 390,000 tested, 0.35% active; Potency, µM (highest dose often 114 µM), for inactives: at the highest dose activity change, negative = inhibition, usual class: inhibitors; AID 588795, 2011; P39748; Recombinant FEN1 flap cleavage, fluorescence, 15 min; note: % is set by controls: 0 for no effect and ±100 for the full control effect; nearly all actives have a fitted effect of over 65% in size
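Nuclease activity of 10 nM FEN1 was measured after 15 min of room-temperature exposure to titrated compounds, by adding 50 nM flap substrate and reading plates at 0 and 15 min.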
Pol iota inh = qHTS for Inhibitors of Polymerase Iota; DNA polymerase iota (Homo sapiens), Q9UNA4; Pol iota fluorescent replication assay, 10 min; Potency, µM (series often up to 115 µM), inactives show at the highest dose activity, negative = inhibition, hits mostly inhibitors; 390,000 tested, 1% active; AID 588590, 2011
Target sequence (Q9UNA4 whole entry, looked up): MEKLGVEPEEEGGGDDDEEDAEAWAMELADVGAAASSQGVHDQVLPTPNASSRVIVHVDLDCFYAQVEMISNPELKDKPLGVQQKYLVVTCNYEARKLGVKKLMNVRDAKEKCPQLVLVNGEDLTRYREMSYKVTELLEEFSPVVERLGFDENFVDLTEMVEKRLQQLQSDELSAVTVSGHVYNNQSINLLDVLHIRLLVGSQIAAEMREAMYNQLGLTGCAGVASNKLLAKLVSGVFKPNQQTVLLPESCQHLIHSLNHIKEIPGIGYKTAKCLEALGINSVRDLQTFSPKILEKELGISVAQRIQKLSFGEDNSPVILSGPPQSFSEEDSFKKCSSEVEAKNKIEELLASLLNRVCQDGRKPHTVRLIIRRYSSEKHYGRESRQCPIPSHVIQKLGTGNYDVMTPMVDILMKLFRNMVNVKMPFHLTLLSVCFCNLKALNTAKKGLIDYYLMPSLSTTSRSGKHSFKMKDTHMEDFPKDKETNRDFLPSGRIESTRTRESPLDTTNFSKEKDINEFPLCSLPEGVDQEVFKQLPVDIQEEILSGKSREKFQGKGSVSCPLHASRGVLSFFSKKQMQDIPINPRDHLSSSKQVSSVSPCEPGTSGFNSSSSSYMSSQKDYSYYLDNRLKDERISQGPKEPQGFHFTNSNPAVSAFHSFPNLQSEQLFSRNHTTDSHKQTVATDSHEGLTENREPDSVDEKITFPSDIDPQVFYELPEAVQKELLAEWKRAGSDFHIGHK
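Fluorescent replication assay read twice, at 0 min and 10 min after adding 50 nM (final) substrate. Enzyme (10 nM) and compounds were first incubated 15 min at room temperature; enzyme-free buffer wells were negative controls.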
Pol beta inh = qHTS Assay for Inhibitors of DNA Polymerase Beta. P06746. Pol beta primer extension/strand displacement, fluorescence kinetic. Potency, µM (highest dose often 114 µM), for the others: at the highest dose activity change, negative = inhibition, actives largely listed as inhibitors. 340,000 tested, 1.3% active. AID 485314, 2010; note: % is set by controls: 0 for no effect and ±100 for the full control effect
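Preincubation: enzyme (10 nM) with compound, 15 min, RT. Reaction: substrate added to 50 nM final. Reads: 0 and 10 min. Analysis: normalized, Hill fit.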
POLH inh = qHTS for Inhibitors of Polymerase Eta; DNA polymerase eta (Homo sapiens), Q9Y253; recombinant Pol eta, fluorescent DNA replication assay; AID 588591, 2011; Potency, µM (doses to about 114 µM), for the others: at the top dose activity change, negative = inhibition, most hits filed as inhibitors; 390,000 tested, 1.2% active; note: % is set by controls: 0 for no effect and ±100 for the full control effect
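Fluorescent replication assay: 50 nM final substrate added after a 15 min room-temperature compound preincubation with 10 nM enzyme. Signal taken at 0 min and again at 10 min.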
POLK inh = qHTS for Inhibitors of Polymerase Kappa. DNA polymerase kappa (Homo sapiens), Q9UBT6. purified Pol kappa, fluorescent DNA synthesis assay, 10 min. Potency, µM (top dose mostly 107 µM), without a hit: at the highest dose activity, negative = inhibition, usual class: inhibitors. 400,000 tested, 0.53% active; note: % is set by controls: 0 for no effect and ±100 for the full control effect
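50 nM final substrate added after 15 min RT preincubation of 10 nM Pol kappa with compound; fluorescence read at 0 and 10 min.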
WRN helicase inh-2 = qHTS for Inhibitors of WRN Helicase: Confirmatory Assay for Cherry-picked Compounds | shares compounds with WRN helicase inh-1 | WRN helicase DNA unwinding, fluorescence kinetic | Potency, µM (highest dose often 57.1 µM), without a hit: at the highest dose activity, negative = inhibition, usual class: inhibitors | 610 tested, 63% active | AID 720497, 2013; note: nearly all actives have a fitted effect of over 65% in size
TO DNA binding = qHTS for Inhibitors of WRN Helicase: Thiazole Orange DNA Binding Counterscreen. shares compounds with WRN helicase inh-1. thiazole orange DNA binding displacement, fluorescence. 610 tested, 10% active. Potency, µM (highest dose often 57.1 µM), for inactives: at the top dose activity change, negative = inhibition, hits mostly inhibitors;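 note: drop in dye fluorescence marks compound binding to DNA; % is set by controls: 0 for no effect and ±100 for the full control effect; nearly all actives have a fitted effect of over 60% in size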
BLM counter = qHTS for Inhibitors of WRN Helicase: BLM Helicase Counterscreen for WRN Inhibitors; shares compounds with WRN helicase inh-1; Recombinant BLM helicase DNA unwinding, red fluorescence; Potency, µM (highest dose often 57.1 µM), without a hit: top-dose activity change, negative = inhibition, most hits filed as inhibitors; 610 tested, 60% active; AID 720503, 2013; note: nearly all actives have a fitted effect of over 60% in size
* hit, by the source's call; ? = inconclusive; / = not tested or not shown; [ ] = another dose, or the depositor's remark. Calls come from the whole dose curve; as a rule, active = well fitted curve in the direction sought with a large enough effect; inconclusive = small, poorly fitted or top-dose-only effect, or another doubt; inactive = no such curve, though single readings can be large; an effect the other way counts as inactive or inconclusive. Potency is the fitted concentration of half-maximal effect.

SMILES | WRN helicase inh-1 | FEN1 inh | Pol iota inh | Pol beta inh | POLH inh | POLK inh | WRN helicase inh-2 | TO DNA binding | BLM counter
CCCCC/C=C\C/C=C\C/C=C\C/C=C\CCCC(=O)O[C@@H](CO)COCCCCCCCCCCCCCCCC | / | / | / | / | / | 4%[19.4 µM] | / | / | /
CSc1nc(SCCO)c2sc3nc(-c4ccco4)c4c(c3c2n1)CC(C)(C)OC4 | 50µM* | -1% | 22µM* | 1.6µM* | 79µM* | -32% | 7.6µM* | 15µM* | 2.2µM*
O=C1C=C(c2ccccc2)C(=O)N1Nc1ccccc1 | ? | 0% | 11% | 6% | -6% | 1% | -6% | -4% | -19%
Cc1ccc(-c2[nH]c(-c3ccc(C(=O)O)cc3)nc2-c2ccccc2)cc1 | ? | -7% | -2% | 3% | -3% | -20% | 24µM* | -28% | ?
CCn1c(C)c(C2=CCN(S(=O)(=O)c3ccc(C)cc3)CC2)c2ccccc21 | ? | -23% | ? | -1% | -20% | -17% | ? | 12% | ?
O=C(O)C#CC(=O)O | / | 0% | 14% | / | / | 5% | / | / | /
Oc1ccc(Nc2ccc3ccccc3c2)cc1 | ? | -3% | ? | / | -14% | -32% | -23% | ? | ?
COc1ccc(Nc2nc(N)c3cc(OC)c(OC)cc3n2)cc1 | / | ? | -12% | ? | ? | -9% | 22µM* | ? | 22µM*
CCNc1ncc2nc(-c3ccc(F)cc3)c(=O)n(CCOC)c2n1 | / | / | / | / | / | -8%[60.1 µM] | / | / | /
CCOCCCNC(=O)c1cc2c(-c3ccc(Cl)cc3)nn(C)c2s1 | -8% | -13% | 7% | 4% | -9% | -9% | / | / | /
NC1C(O)OC(CO)[C@@H](O)[C@@H]1O[C@H]1O[C@@H](C(=O)O)C(O)C(O)C1O (stereo partly drawn) | / | / | / | / | / | 4%[60.1 µM] | / | / | /
N#Cc1c([N+](=O)[O-])cc([N+](=O)[O-])cc1S(=O)(=O)Cc1ccccc1 | 11µM* | 79µM* | ? | / | ? | -9% | -24% | ? | -24%
CC(NC(=O)COC(=O)/C=C/c1ccc([N+](=O)[O-])cc1)c1ccccc1 (stereo not drawn) | ? | -100% | 89µM* | 29% | -35% | ? | -3% | -4% | -7%
C[C@@H]1C(=O)OC2C[C@@]34[C@H]5C[C@@H](C(C)(C)C)[C@@]36C(O)C(=O)O[C@H]6O[C@@]4(C(=O)O5)[C@]21O (stereo partly drawn) | / | / | / | / | / | -2%[60.1 µM] | / | / | /
CCn1c(SCC(=O)NCc2ccco2)nnc1-c1ccncc1 | / | / | / | -24% | / | / | / | / | /
CCOc1cc(/C=C2/SC(=S)N(CC3CCCO3)C2=O)ccc1O (stereo not drawn) | 35µM* | -33% | 28µM* | ? | -19% | -18% | ? | 18% | 22µM*
COCCN1C(=O)/C(=C/c2ccc(OCc3ccc(C(=O)O)cc3)c(OC)c2)SC1=Nc1ccccc1 | ? | -18% | 5% | 50µM* | 28µM* | -3% | 27µM* | ? | 27µM*
O=C(N=Nc1c(O)[nH]c2ccc(F)cc12)c1ccc(NS(=O)(=O)c2cccs2)cc1 | 0% | -24% | 20% | / | ? | -8% | / | / | /
Cc1c(CCC(=O)O)c(=O)oc2cc3occ(-c4ccc(F)cc4)c3cc12 | ? | ? | ? | ? | 16% | -22% | / | / | /
CCCCn1c(SC(C)C(=O)c2ccc(OC)cc2)nc2cc(S(N)(=O)=O)ccc21 (stereo not drawn) | -26% | ? | -8% | 1% | -8% | -15% | / | / | /
COc1ccc(Cl)cc1NC(=O)c1c(NCc2sccc2C)sc2c1CCCC2 | / | 79µM* | ? | 3% | -7% | -9%[60.1 µM] | -20% | ? | ?
CCOc1ccccc1-n1c(=O)c2ccccc2c2ccccc2c1=O | ? | -19% | 5% | 1% | -20% | -17% | -14% | -15% | -11%
COC(=O)c1c(NC(=O)Cc2coc3cc(C)ccc23)sc2c1CCCC2 | / | -14% | 0% | 30% | -18% | -8% | / | / | /
CCn1cc(S(=O)(=O)c2ccccc2)c(=O)c2cc(F)c(N3CCCCCC3)cc21 | / | -16% | 1% | 23% | -9% | -14% | / | / | /
COc1cc(/C=C2/SC(=S)N(Cc3ccccc3)C2=O)cc(Cl)c1O | -128% | ? | -19% | 40µM* | ? | -17% | 1.5µM* | ? | 2.7µM*
SMILES | WRN helicase inh-1 | FEN1 inh | Pol iota inh | Pol beta inh | POLH inh | POLK inh | WRN helicase inh-2 | TO DNA binding | BLM counter
CCn1nc(C(=O)OCC(=O)Nc2ncc(Cl)c(C)c2Cl)c2ccccc2c1=O | ? | -7% | ? | -7% | ? | -12% | -29% | -12% | ?
COc1cc(/C=C2\SC(=Nc3cccnc3)NC2=O)cc(OC)c1OC | 13µM* | -17% | 60% | 23% | ? | -4% | -16% | -5% | -16%
CCN(CC)c1ccc(/C=C/c2ccnc3ccccc23)cc1 | / | -10% | 21% | / | / | -8% | / | / | /
CC1(C)CC(=O)C(C(C2=C(O)CC(C)(C)CC2=O)c2ccc(O)c([N+](=O)[O-])c2)=C(O)C1 | ? | 79µM* | ? | -1% | ? | -8% | 22µM* | ? | -24%
COC(=O)C(CC(=O)c1ccc(Br)cc1)n1ccnc1 (stereo not drawn) | / | ? | 1% | -1% | / | -1% | -15% | -11% | ?
Cn1c(SCCOc2ccccc2)nnc1-c1ccc(NC(=O)CCc2ccccc2)cc1 | / | 2% | 30% | / | / | 4% | / | / | /
O=[N+]([O-])c1cc(Cc2ccccc2)cc(C=Nc2ccc(N3CCOCC3)cc2)c1O | ? | ? | 0% | 0% | ? | -19% | / | / | /
